Test results: publication PMC4552634, “A New Set of Chemical Starting Points with Plasmodium falciparum Transmission-Blocking Potential for Antimalarial Drug Discovery” (PLoS ONE, 2015)

Each compound was assayed on P. falciparum stage V gametocytes. Settings: 48 h, 5 µM; inhibitor.
Parameters: BacTiter-Glo ATP luminescence viability of purified stage V gametocytes in 384-well plates, per cent inhibition versus DMSO
Procedure: Once purified, gametocytes were counted using a Neubauer chamber, and the density was adjusted to 2.5 x 10^5 gametocytes/mL. Fifty μL of the gametocyte suspension (1.25 x 10^4 gametocytes) were added to each well of the 384-well plate containing the compounds, using a Multidrop combi (Thermo Electron Corporation). Plates were shaken for 5 sec to homogenize and then incubated at 37°C for 48 h in an atmosphere of 5% CO2, 5% O2, 90% N2. The ATP level of each well was determined using the BacTiter-Glo reagent (Promega) according to the recommendations of the manufacturer. The BacTiter-Glo assay generates a ‘glow-type’ luminescent signal produced by the luciferase reaction, which consists of mono-oxygenation of luciferin catalyzed by luciferase in the presence of Mg^2+, ATP and molecular oxygen. The luminescence was measured using a plate reader (Victor V, Perkin Elmer). […] The background value was subtracted from every other value of the assay prior to further calculation. The average of 16 replicates of vehicle control (0.5% or 0.1% DMSO) represents 100% of signal. Related to this value, each test concentration was calculated as percentage of control. All the calculations were done using MS Excel software. The compounds which presented inhibition ≥ 90% at 5 μM were progressed to the assay at 1 μM. […]

Compound | % Inhibition
CC[C@H]1CN2CCc3cc(OC)c(OC)cc3[C@@H]2C[C@@H]1C[C@H]1NCCc2cc(OC)c(OC)cc21 [TCMDC-125531] | 96.47%
CCC1CN2CCc3cc(OC)c(OC)cc3C2CC1CC1NCCc2cc(OC)c(OC)cc21 (centres unmarked) [TCMDC-125849] | 100.9%
